# Measured values reported in paper PMC11062922 (Nature Chemical Biology, 2023).
# Like-named read-outs stand apart in the source and are kept apart here.
# Key:
# Design in all cases: species or system human, MV4-11 + K-562 + COLO205 + SK-N-BE2 + OVCAR-8
# [1] = system: AURKB; conditions: read-out: apparent Kd, compound concentrations: 100 nM and 1000 nM (sheet 'Samples'), n = 1
# [2] = system: CAMK2B; conditions: read-out: apparent Kd; compound concentrations: 100 nM and 1000 nM (sheet 'Samples'), CATDS: 0.10460822503909301; n = 1
# [3] = system: EIF2AK1; conditions: read-out: apparent Kd, compound concentrations: 100 nM and 1000 nM (sheet 'Samples'), n = 1
# [4] = system: MAP2K5; conditions: read-out: apparent Kd; compound concentrations: 100 nM and 1000 nM (sheet 'Samples'), CATDS: 0.13171106930199999; n = 1
# [5] = system: MAP3K4; conditions: read-out: apparent Kd; compound concentrations: 100 nM and 1000 nM (sheet 'Samples'), CATDS: 6.3313755179161796E-2; n = 1
# [6] = system: MAP4K2; conditions: read-out: apparent Kd; compound concentrations: 100 nM and 1000 nM (sheet 'Samples'), CATDS: 8.0363217180658503E-2; n = 1
# [7] = system: MAP4K3; conditions: read-out: apparent Kd; compound concentrations: 100 nM and 1000 nM (sheet 'Samples'), CATDS: 7.0061337897802001E-2; n = 1
# [8] = system: NEK2; conditions: read-out: apparent Kd; compound concentrations: 100 nM and 1000 nM (sheet 'Samples'), CATDS: 7.0707362303254903E-2; n = 1
# [9] = system: PTK6; conditions: read-out: apparent Kd; compound concentrations: 100 nM and 1000 nM (sheet 'Samples'), CATDS: 9.6831640225396698E-2; n = 1
# [10] = system: RIPK3; conditions: read-out: apparent Kd; compound concentrations: 100 nM and 1000 nM (sheet 'Samples'), CATDS: 5.9468743018389697E-2; n = 1
# [11] = system: STK3; conditions: read-out: apparent Kd; compound concentrations: 100 nM and 1000 nM (sheet 'Samples'), CATDS: 6.0873779479402902E-2; n = 1
# [12] = system: STK4; conditions: read-out: apparent Kd; compound concentrations: 100 nM and 1000 nM (sheet 'Samples'), CATDS: 7.2736683737858396E-2; n = 1
# [13] = system: YES1; conditions: read-out: apparent Kd; compound concentrations: 100 nM and 1000 nM (sheet 'Samples'), CATDS: 8.4422564435587905E-2; n = 1
# [14] = system: AURKA; conditions: read-out: apparent Kd; compound concentrations: 100 nM and 1000 nM (sheet 'Samples'), CATDS: 7.2956934491261893E-2; n = 1
# [15] = system: EPHB6; conditions: read-out: apparent Kd; compound concentrations: 100 nM and 1000 nM (sheet 'Samples'), CATDS: 7.4696774901665194E-2; n = 1
# [16] = system: FER; conditions: read-out: apparent Kd; compound concentrations: 100 nM and 1000 nM (sheet 'Samples'), CATDS: 5.6438447882713398E-2; n = 1
# [17] = system: FES; conditions: read-out: apparent Kd; compound concentrations: 100 nM and 1000 nM (sheet 'Samples'), CATDS: 5.2113476135959902E-2; n = 1
# [18] = system: FLT3; conditions: read-out: apparent Kd, compound concentrations: 100 nM and 1000 nM (sheet 'Samples'), n = 1
# [19] = system: FLT4; conditions: read-out: apparent Kd; compound concentrations: 100 nM and 1000 nM (sheet 'Samples'), CATDS: 0.232544079130999; n = 1
# [20] = system: IRAK3; conditions: read-out: apparent Kd; compound concentrations: 100 nM and 1000 nM (sheet 'Samples'), CATDS: 5.7923631136655801E-2; n = 1
# [21] = system: MET; conditions: read-out: apparent Kd; compound concentrations: 100 nM and 1000 nM (sheet 'Samples'), CATDS: 6.0904662121703403E-2; n = 1
# [22] = system: MST1R; conditions: read-out: apparent Kd; compound concentrations: 100 nM and 1000 nM (sheet 'Samples'), CATDS: 5.5385881905980802E-2; n = 1
# [23] = system: PDGFRB; conditions: read-out: apparent Kd, compound concentrations: 100 nM and 1000 nM (sheet 'Samples'), n = 1
# [24] = system: PLK4; conditions: read-out: apparent Kd; compound concentrations: 100 nM and 1000 nM (sheet 'Samples'), CATDS: 9.5800604648041798E-2; n = 1
# [25] = system: TNK1; conditions: read-out: apparent Kd; compound concentrations: 100 nM and 1000 nM (sheet 'Samples'), CATDS: 0.119940011708452; n = 1
# [26] = system: EGFR; conditions: read-out: apparent Kd; compound concentrations: 100 nM and 1000 nM (sheet 'Samples'), CATDS: 9.4589689461148804E-2; n = 1
# [27] = system: LIMK1; conditions: read-out: apparent Kd; compound concentrations: 100 nM and 1000 nM (sheet 'Samples'), CATDS: 8.0890535197294403E-2; n = 1
# [28] = system: LIMK2; conditions: read-out: apparent Kd; compound concentrations: 100 nM and 1000 nM (sheet 'Samples'), CATDS: 0.109376912936183; n = 1
# [29] = system: NNT; conditions: read-out: apparent Kd; compound concentrations: 100 nM and 1000 nM (sheet 'Samples'), CATDS: 8.6496378870903501E-2; n = 1
# [30] = system: TESK2; conditions: read-out: apparent Kd; compound concentrations: 100 nM and 1000 nM (sheet 'Samples'), CATDS: 9.3788253526120594E-2; n = 1
# [31] = system: BMP2K; conditions: read-out: apparent Kd; compound concentrations:100 nM and 1000 nM (sheet 'Samples'); n = 1
# [32] = system: MAP3K1; conditions: read-out: apparent Kd; compound concentrations:100 nM and 1000 nM (sheet 'Samples'); n = 1
# [33] = system: MAP4K5; conditions: read-out: apparent Kd; compound concentrations:100 nM and 1000 nM (sheet 'Samples'); n = 1
# [34] = system: MAPK6; conditions: read-out: apparent Kd; compound concentrations:100 nM and 1000 nM (sheet 'Samples'); n = 1
# [35] = system: PIK3CD; conditions: read-out: apparent Kd; compound concentrations:100 nM and 1000 nM (sheet 'Samples'); n = 1
smiles,measurement,setting,value
Cn1cc(-c2ccc3c(c2)CCN3C(=O)Cc2ccccc2Cl)c2c(N)ncnc21 [GSK2608885A],potency estimated from few doses,[1]; CATDS: 9.3884210166783694E-2,0.825 µM
same,potency estimated from few doses,[2],0.685 µM
same,potency estimated from few doses,[3]; CATDS: 6.5022580640831398E-2,1.79 µM
same,potency estimated from few doses,[4],0.478 µM
same,potency estimated from few doses,[5],1.92 µM
same,potency estimated from few doses,[6],1.11 µM
same,potency estimated from few doses,[7],1.49 µM
same,potency estimated from few doses,[8],1.46 µM
same,potency estimated from few doses,[9],0.781 µM
same,potency estimated from few doses,[10],2.28 µM
same,potency estimated from few doses,[11],2.13 µM
same,potency estimated from few doses,[12],1.37 µM
same,potency estimated from few doses,[13],1 µM
CN(c1ccc(NC(=O)Nc2c(Cl)cccc2Cl)cc1)c1ccnc(Nc2cccc(CS(C)(=O)=O)c2)n1 [GW809897X],potency estimated from few doses,[14],0.449 µM
same,potency estimated from few doses,[1]; CATDS: 8.8518013228777503E-2,0.271 µM
same,potency estimated from few doses,[15],0.421 µM
same,potency estimated from few doses,[16],1.01 µM
same,potency estimated from few doses,[17],1.4 µM
same,potency estimated from few doses,[18]; CATDS: 0.75020516601315201,0.00304 µM
same,potency estimated from few doses,[19],0.0316 µM
same,potency estimated from few doses,[20],0.921 µM
same,potency estimated from few doses,[21],0.774 µM
same,potency estimated from few doses,[22],1.09 µM
same,potency estimated from few doses,[23]; CATDS: 5.6967263110053901E-2,0.979 µM
same,potency estimated from few doses,[24],0.224 µM
same,potency estimated from few doses,[25],0.134 µM
Nc1ncnc2scc(-c3ccc(NC(=O)Cc4cc(F)ccc4F)cc3)c12.O=C(O)C(F)(F)F [SB-731254-M],potency estimated from few doses,[1]; CATDS: 0.15442610034884699,0.399 µM
same,potency estimated from few doses,[26],1.18 µM
same,potency estimated from few doses,[3]; CATDS: 0.14381895647439999,0.457 µM
same,potency estimated from few doses,[18]; CATDS: 0.410073684021382,0.0852 µM
same,potency estimated from few doses,[27],1.91 µM
same,potency estimated from few doses,[28],0.817 µM
same,potency estimated from few doses,[29],1.53 µM
same,potency estimated from few doses,[23]; CATDS: 9.2318331607570206E-2,1.26 µM
same,potency estimated from few doses,[30],1.21 µM
C[C@@H](Oc1cc(-n2cnc3ccc(OCC4CCN(C)CC4)cc32)sc1C(N)=O)c1ccccc1Cl [GSK571989A],potency estimated from few doses,[31],1.87 µM
same,potency estimated from few doses,[32],1.6 µM
same,potency estimated from few doses,[33],1.67 µM
same,potency estimated from few doses,[34],1.54 µM
same,potency estimated from few doses,[35],0.185 µM
